Screening results: PubChem BioAssay, National Center for Advancing Translational Sciences (NCATS)
Sampled rows, rich in hits. Any-hit rate of the full collection: about 6.1%.
DRD3 agonist: activates the human D3 dopamine receptor; 410,000 compounds, 0.58% hits; max activation, %; P35462; D3R DiscoveRx beta-arrestin cells, luminescence, 90 min; in the data active = max activation above about 30%
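Cells at 1500/well, incubated overnight, then treated with pinned compounds (dopamine as control) for 90 min at 37 degrees C. DiscoveRx reagent added for 30 - 60 minutes at room temperature; luminescence read.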
D1 antagonist: blocks dopamine activation of the human D1 receptor; 360,000 compounds, 3.2% hits; P21728; HEK293 TREx D1 cells, calcium flux, dopamine EC80; stronger effect = lower value; activity change, negative = inhibition, % at 10 µM; in the data active = activity change below about -30%
Target sequence (P21728 whole entry, looked up): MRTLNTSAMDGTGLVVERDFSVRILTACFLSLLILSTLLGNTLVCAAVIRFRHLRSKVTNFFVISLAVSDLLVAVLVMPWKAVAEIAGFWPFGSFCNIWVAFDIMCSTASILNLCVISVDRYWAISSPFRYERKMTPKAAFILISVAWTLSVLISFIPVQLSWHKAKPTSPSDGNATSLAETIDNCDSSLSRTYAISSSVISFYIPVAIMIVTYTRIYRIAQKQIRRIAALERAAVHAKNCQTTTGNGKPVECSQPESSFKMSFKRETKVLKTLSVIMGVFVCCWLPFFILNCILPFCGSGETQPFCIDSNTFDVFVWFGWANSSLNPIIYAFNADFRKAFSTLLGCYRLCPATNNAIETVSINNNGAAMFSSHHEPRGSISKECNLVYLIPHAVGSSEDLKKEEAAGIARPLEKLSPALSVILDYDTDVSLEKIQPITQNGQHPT
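Allosteric or orthosteric antagonism assessed as attenuation of the calcium response to EC80 dopamine, added 180 s after compound, in induced HEK293 Trex D1 cells loaded with no-wash calcium dye.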
D1 PAM: human D1 dopamine receptor positive modulation; HEK293 TREx D1 cells, calcium flux, dopamine EC20 potentiation; potentiation, % at 10 µM; 360,000 compounds, 0.036% hits; AID 504651; in the data active = potentiation above about 30%
D1 agonist: human D1 receptor agonism. HEK293 T-REx D1 cells, calcium flux, agonist mode. 360,000 compounds, 1% hits. activation, % at 2 µM. P21728; in the data active = activation above about 30%
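Inducible HEK293 T-REx D1 cells, force-coupled to calcium signalling, were plated at 4000 cells/well with tetracycline and held overnight at 30 C. After no-wash calcium dye loading, compound-evoked calcium rise over 180 s flagged agonists.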
DRD3 antagonist: D3 dopamine receptor (human) antagonism; D3R cells, DiscoveRx beta-arrestin luminescence, antagonist mode; stronger effect = lower value; max response, negative = inhibition, %; 360,000 compounds, 2.5% hits; in the data active = max response below about -50%; inconclusive = no clear call, values can overlap the other calls
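Cells plated overnight at 1500 cells/well, then exposed to library compounds with dopamine controls for 90 minutes at 37 degrees C. DiscoveRx reagent added for 30–60 minutes at room temperature; luminescence read, quantitative HTS format.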
Large screens that a line does not name were inactive.

CC1=C(C(=O)N(C)C)CC(CC(=O)NCC2CCCCC2)C(=O)N1Cc1ccccc1 (centres undefined)	none (no result: D1 antagonist, D1 PAM, D1 agonist)
CCOc1ccccc1CNC(=O)c1cc2c(=O)n(Cc3ccco3)ccc2nc1C	none (no result: DRD3 antagonist)
CC1CCN(S(=O)(=O)c2cc(C(=O)N3CCN(c4ccccc4F)CC3)n(C)c2)CC1	none (no result: DRD3 antagonist)
O=[N+]([O-])c1ccc(Sc2cccc3cccnc23)c([N+](=O)[O-])c1	DRD3 antagonist -55 (no result: D1 antagonist)
O=C(NC1CC1)c1cccc(Oc2ccccc2)c1	none
C=CS(=O)(=O)N(Cc1ccccc1Br)[C@H](CO)CC(C)C	DRD3 antagonist -81 (no result: D1 antagonist, D1 PAM, D1 agonist)
CCCc1cc(C(=O)N2CCN(c3ccccc3C)CC2)cs1	D1 antagonist -43.0
CCN1C[C@@H]2[C@@H]3C(=O)N(Cc4ccccc4)C(=O)[C@@H]3[C@](C)(C1=O)N2C(=O)c1ccccc1	DRD3 agonist 43 (no result: D1 antagonist, D1 PAM, D1 agonist)
COc1ccccc1NCCC(=O)O	none
COC(=O)[C@@H]1C[C@H]2CC[C@H](O)C[C@H]2N1Cc1ccc(C(C)(C)C)cc1	D1 antagonist -34
COc1cccc(N2CCN(c3ncnc4c3c(-c3ccccc3)cn4-c3ccc(C)cc3)CC2)c1	none (no result: DRD3 antagonist)
COc1ccc(OCc2nnc(SCC(=O)N3c4ccccc4Sc4ccc(Cl)cc43)o2)cc1	none
COc1ccc(CNC(=O)N2CCc3ccccc3C2)cc1Cl	none
O=C(C1=C(O)C(=O)N(c2nccs2)C1c1ccccc1)c1cc2ccccc2o1 (centres undefined)	D1 agonist 107
Cc1ccc(-n2nc(CO)c(C(=O)NCCC(C)C)n2)cc1C	D1 antagonist -47.3 (no result: DRD3 antagonist)
Cc1cccc(NC(=O)CSCC(=O)N(C)CCOc2ccc(Cl)cc2)c1	none
O=S1(=O)[C@H]2C[C@H](CO)O[C@@]2(CO)CN1Cc1ccc(-c2cccc(Cl)c2)cc1	none (no result: D1 antagonist, D1 PAM, D1 agonist)
CCC(C)NCCOCCOc1ccc(C)cc1OC (centres undefined)	none
COc1ccc(NC(=O)Cc2noc3ccc(C)cc23)cc1Cl	D1 antagonist -31 (no result: DRD3 antagonist)
Cc1ccc([N+](=O)[O-])cc1S(=O)(=O)Nc1cccc(S(=O)(=O)Nc2ccccc2C(=O)O)c1	none (no result: D1 antagonist, D1 PAM, D1 agonist)
COc1ccc(CCNC(=O)c2c(O)c3c([nH]c2=O)CCCC3)cc1	DRD3 antagonist -126
COc1ccc(-c2cc(C(F)(F)F)nc(S(=O)(=O)CCCC(=O)Nc3cccc(O)c3)n2)cc1OC	DRD3 antagonist -52.9
CCOC(=O)C1CCCN(Cc2cccc(Cl)c2)C1 (centres undefined)	DRD3 antagonist -61
COc1ccc(NC2=C(C(C)=O)C(c3ccccc3)C(C(C)=O)C(C)(O)C2)cc1 (centres undefined)	none
COC(=O)c1ccc(C(=O)OC)c(-n2c(=O)c3ccccc3c3ccccc3c2=O)c1	DRD3 antagonist inconclusive
CCCCCC(=O)NNC(=O)c1ccc(-c2ccccc2)cc1	DRD3 agonist 36.1
NC(=O)COc1ccc(/C=N/NS(=O)(=O)c2ccccc2)cc1	none
COCC(C)NC(=O)c1ccc(CN2CCc3ccccc3C2)cc1 (centres undefined)	DRD3 antagonist -68
Cc1ccc(C)c(NC(=O)c2ccccc2NS(=O)(=O)c2cc([N+](=O)[O-])ccc2C)c1	D1 antagonist -50
Cc1ccccc1CC(=O)N1CCC(CCC(=O)NC2CC2)CC1	none (no result: D1 antagonist, D1 PAM, D1 agonist)
CCOC(=O)c1ccc(NC(=S)N2CCCC(C(=O)N3CCCC3)C2)cc1 (centres undefined)	D1 antagonist -89.0
COC(=O)Cn1cc(/C=C(/C#N)C(=O)N2CCOCC2)c2ccccc21	none
COc1ccc(C(CNC(=O)C(C)Oc2ccc(Br)cc2)N2CCOCC2)cc1 (centres undefined)	DRD3 antagonist -69
Cn1c(SCc2cccc([N+](=O)[O-])c2)nc2c(c1=O)SCC2	none
COc1ccccc1N1CCN(CCCNC(=O)c2nnc(Cc3c(F)cccc3Cl)o2)CC1	D1 antagonist -36.5 (no result: DRD3 antagonist)
CCOC(=O)c1cccc(N)c1	none (no result: D1 antagonist, D1 PAM, D1 agonist, DRD3 antagonist)
Fc1ccc(OCCCCCN2CCCC2)cc1	none
O=C(NCCCN1CCN(c2ccc(F)cc2)CC1)C1COc2ccccc2C1 (centres undefined)	none (no result: DRD3 antagonist)
CN(Cc1ccccc1)CC(O)COc1ccc(CNCCCOc2cccnc2)cc1 (centres undefined)	DRD3 antagonist inconclusive
CC(C)n1cc(/C=C2\NC(=O)N(c3cccc(Cl)c3)C2=O)c2ccccc21	D1 antagonist -68.0
COc1cccc(C=O)c1OCCCOc1cccc2cccnc12	none
CCOC(=O)C1CCCN(Cc2ccc(OC)cc2OC)C1 (centres undefined)	DRD3 antagonist -52
FC(F)(F)c1ccccc1/C=N/N1CCN(Cc2ccccc2)CC1	DRD3 antagonist -66
O=c1[nH]c2ccccc2cc1CN(CC1CCCO1)S(=O)(=O)c1ccccc1 (centres undefined)	D1 antagonist -35
CCCCN(C/C=C/c1ccccc1OC)Cc1ccccc1	DRD3 antagonist inconclusive
N#C/C(=C\c1cccnc1)C(=O)Nc1ccc(Cl)cc1	D1 antagonist -31, DRD3 antagonist inconclusive
O=C(CN1C(=O)COc2ccc(S(=O)(=O)Nc3ccccc3)cc21)NCc1ccccc1Cl	none (no result: DRD3 antagonist)
C[C@@H]1CN([C@H](C)CO)C(=O)Cc2cc(NS(=O)(=O)c3ccc(Cl)cc3)ccc2O[C@H]1CN(C)Cc1ccc(C(F)(F)F)cc1	DRD3 agonist 37 (no result: D1 antagonist, D1 PAM, D1 agonist)
NC[C@H]1O[C@H](O[C@H]2[C@H](O)[C@@H](O[C@H]3O[C@H](CO)[C@@H](O)[C@H](N)[C@H]3O)[C@H](N)C[C@@H]2N)[C@H](O)[C@@H](O)[C@@H]1O	none (no result: D1 antagonist, D1 PAM, D1 agonist, DRD3 antagonist)
Cc1cc(C)cc(NC(=O)CCS(=O)(=O)c2cccc3nsnc23)c1	none (no result: DRD3 antagonist)
Cc1[nH]c2ccccc2c1/C=C(\C#N)C(=O)NCc1ccccc1	none
Cc1ccc(S(=O)(=O)N2c3ccccc3CC2C)cc1 (centres undefined)	none
CCN(CC)C(=O)c1sc(NC(=O)c2c(OC)cccc2OC)c(C#N)c1C	D1 antagonist -30
CC(CCc1ccccc1)NC(=O)CN1CCN(Cc2ccccc2)C1=O (centres undefined)	DRD3 agonist 31
CCOCCn1ccc2c(OCC(=O)Nc3cccc([N+](=O)[O-])c3)cccc2c1=O	none (no result: D1 antagonist, DRD3 antagonist)
Cc1nn(CC(=O)NCCCN2C(C)CCCC2C)c(=O)c2cc3occc3n12 (centres undefined)	none
O=[N+]([O-])c1cc(Br)c2nsnc2c1N1CCOCC1	D1 antagonist -44.5
COc1ccc(CCNC(=S)Nc2cccc(C)c2C)cc1	D1 antagonist -31
Cc1ccc(NC(=O)COC(=O)C2CC3C=CC2C3)cc1S(=O)(=O)N1CCCCC1 (centres undefined)	DRD3 agonist 47
CCOC(=O)c1cccc(NC(=O)CC2C(=O)N(c3ccc(OC)cc3)C(=O)N2C2CCCC2)c1 (centres undefined)	D1 antagonist -35.3 (no result: DRD3 antagonist)
O=C(O)c1cccc(S(=O)(=O)NCC2CCCO2)c1 (centres undefined)	none
Cc1cccc2cc(C#N)c(SCC#N)nc12	D1 agonist 32
CC(C)c1ccc(NC(=O)CS(=O)(=O)c2cccc3nsnc23)cc1	none (no result: DRD3 antagonist)
C/C(=N\NS(=O)(=O)c1ccc([N+](=O)[O-])cc1)c1ccc2c(c1)OCO2	D1 antagonist -31
